This is part of a sample that, as a whole, favours compounds with a hit. Of some 79,000 tested, about 15% had one in any assay. The source made the active and inactive calls. No stated cut-off is given here; in the data, active means growth inhibition above about 70%; inactive means the rest.
Columns and labels:
[1] = NCI Yeast Anticancer Drug Screen. Data for the rad52 strain (AID 147);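 further: 0% = growth of vehicle-treated control cultures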; settings: S. cerevisiae rad52 mutant growth inhibition, stronger effect = higher value
Summary of the method: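 Measured: yeast growth inhibition. System: strain with a defined DNA damage repair alteration. Reference: vehicle-treated control cultures.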

[2] = NCI Yeast Anticancer Drug Screen. Data for the wt1 strain (AID 149);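 further: 0% = growth of vehicle-treated wt1 cultures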; settings: S. cerevisiae wt1 strain (SPY 50644) growth inhibition, stronger effect = higher value
Summary of the method: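 Measured: growth of wt1 yeast under compound versus vehicle treatment, reported as inhibition.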

[3] = NCI Yeast Anticancer Drug Screen. Data for the rad50EPP+ strain (AID 151);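 further: 0% = growth of vehicle-treated control cultures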; settings: S. cerevisiae rad50 mutant strain, stronger effect = higher value
Summary of the method: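 One strain with a rad50 alteration (rad50EPP+) was compound-treated, its growth then compared to that of vehicle controls.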

[4] = NCI Yeast Anticancer Drug Screen. Data for the rad50 strain (AID 155);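 further: 0% = growth of vehicle-only cultures of the same strain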; settings: S. cerevisiae rad50 strain growth inhibition, stronger effect = higher value
Summary of the method: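 Growth of the mutant yeast was measured after compound exposure and referenced to vehicle-treated cultures.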

[5] = NCI Yeast Anticancer Drug Screen. Data for the mec2-1 strain (AID 157); settings: S. cerevisiae mec2-1 strain, stronger effect = higher value
Summary of the method: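 Test agents were screened against the mec2-1 yeast strain, with defined DNA repair or cell cycle alteration. Growth was scored as inhibition against vehicle-only controls.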

[6] = NCI Yeast Anticancer Drug Screen. Data for the rad14 strain (AID 159);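 further: 0% = growth of vehicle-treated control cultures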; settings: S. cerevisiae rad14 strain growth inhibition, stronger effect = higher value
Summary of the method: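 Here, inhibition of yeast growth was measured after compound exposure, using a strain with a genetic defect in DNA damage repair and vehicle-treated cultures as the reference.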

[7] = NCI Yeast Anticancer Drug Screen. Data for the sgs1 mgt1 strain (AID 161);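 further: 0% = growth of cultures given vehicle only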; settings: S. cerevisiae sgs1 mgt1 strain, stronger effect = higher value
Summary of the method: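 Inhibition of yeast growth, normalised to vehicle-treated controls, is reported for a strain bearing genetic alterations in DNA damage repair.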

[8] = NCI Yeast Anticancer Drug Screen. Data for the CLN2oe strain (AID 163);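 further: 0% = growth of vehicle-only control cultures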; settings: S. cerevisiae CLN2oe strain, stronger effect = higher value
Summary of the method: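 Here, growth inhibition in a cell-cycle-altered yeast strain after compound exposure was quantified against vehicle control growth.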

[9] = NCI Yeast Anticancer Drug Screen. Data for the cln2 rad14 strain (AID 165);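 further: 0% = growth equal to vehicle treated cultures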; settings: S. cerevisiae cln2 rad14 strain, stronger effect = higher value
Summary of the method: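 Growth of compound-exposed yeast (cln2 rad14 genotype) measured and expressed as inhibition relative to vehicle.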

[10] = NCI Yeast Anticancer Drug Screen. Data for the bub3 strain (AID 167); settings: S. cerevisiae bub3 mutant strain, stronger effect = higher value
Summary of the method: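 Whole-cell yeast assay. The mutant strain was incubated with compounds, and growth inhibition was determined by comparison with vehicle-treated cells.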

[11] = NCI Yeast Anticancer Drug Screen. Data for the wt2 strain (AID 169);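 further: 0% = growth of vehicle-treated yeast cultures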; settings: S. cerevisiae wt2 strain growth inhibition, stronger effect = higher value
Summary of the method: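 Genetically defined yeast strains from a DNA-repair/cell-cycle panel were used. Compound-exposed yeast growth was measured, and the inhibition was calculated relative to vehicle treatment.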

[12] = NCI Yeast Anticancer Drug Screen. Data for the mlh1 strain (AID 171);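 further: 0% = growth of vehicle-treated control cultures of the same strain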; settings: S. cerevisiae mlh1 strain growth inhibition, stronger effect = higher value
Summary of the method: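 Here the genetically defined yeast mutant is grown with each compound, and the extent to which its growth falls below that of vehicle-exposed cells is reported.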

[13] = NCI Yeast Anticancer Drug Screen. Data for the sgs1 strain (AID 173);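 further: 0% = growth of vehicle-only control cultures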; settings: S. cerevisiae sgs1 mutant, stronger effect = higher value
Summary of the method: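 Relative growth inhibition, referenced to vehicle, was determined in a yeast strain with a defined alteration affecting DNA damage repair or cell cycle control after compound exposure.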

[14] = NCI Yeast Anticancer Drug Screen. Data for the mlh1 rad18 strain (AID 175); settings: S. cerevisiae mlh1 rad18 strain growth inhibition, stronger effect = higher value
Summary of the method: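 In this whole-cell yeast screen, a strain with altered DNA damage repair is challenged with compound, and its growth is measured against matched vehicle-treated controls.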

[15] = NCI Yeast Anticancer Drug Screen. Data for the rad18 strain (AID 177); settings: S. cerevisiae rad18 mutant growth inhibition, stronger effect = higher value
Summary of the method: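 Screen uses a yeast strain with a defined lesion in DNA damage repair; compound effect is read as loss of growth compared to untreated vehicle cultures.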

[16] = at 5.0 µM (retest, dose inferred, filed as 0.5)
[17] = at 50.0 µM (retest, dose inferred, filed as 5.0)

Measured: growth inhibition

N#C/C(=C1C=C/C(=N/O)c2ccccc2/1)c1ccccc1
inactive: [1]; at 1.2 µM -1% | [1]; at 3.7 µM -1% | [1]; at 11.0 µM 1% | [2]; at 1.2 µM -3% | [2]; at 3.7 µM -4% | [2]; at 11.0 µM -6% | [2]; at 33.0 µM 53% | [2]; at 100.0 µM 56% | [3]; at 1.2 µM 7% | [3]; at 3.7 µM 13% | [3]; at 11.0 µM 16% | [3]; at 33.0 µM 36% | [3]; at 100.0 µM 35% | [4]; at 1.2 µM 2% | [4]; at 3.7 µM 1% | [4]; [16] 47% | [4]; at 11.0 µM 4% | [5]; at 1.2 µM -3% | [5]; at 3.7 µM -8% | [5]; [16] 24% | [5]; at 11.0 µM -8% | [5]; at 33.0 µM 52% | [5]; at 100.0 µM 49% | [6]; at 1.2 µM -3% | [6]; at 3.7 µM -6% | [6]; at 11.0 µM -3% | [6]; at 33.0 µM 55% | [7]; [16] 60% | [8]; at 1.2 µM -5% | [8]; at 3.7 µM -6% | [8]; at 11.0 µM -6% | [8]; at 33.0 µM 49% | [8]; at 100.0 µM 62% | [9]; [16] 8% | [10]; at 1.2 µM -6% | [10]; at 3.7 µM -10% | [10]; [16] 49% | [10]; at 11.0 µM -8% | [10]; at 33.0 µM 42% | [10]; at 100.0 µM 50% | [11]; at 1.2 µM -4% | [11]; at 3.7 µM -5% | [11]; at 11.0 µM -4% | [11]; at 33.0 µM 49% | [11]; at 100.0 µM 36% | [12]; at 1.2 µM -1% | [12]; at 3.7 µM -2% | [12]; at 11.0 µM 1% | [12]; at 100.0 µM 57% | [13]; at 1.2 µM -2% | [13]; at 3.7 µM -2% | [13]; at 11.0 µM 1% | [13]; at 100.0 µM 66% | [14]; [16] 49% | [15]; at 1.2 µM -1% | [15]; at 3.7 µM 3% | [15]; at 11.0 µM -1%
active: [1]; at 33.0 µM 84% | [1]; at 100.0 µM 71% | [4]; at 33.0 µM 92% | [4]; [17] 97% | [4]; at 50.0 µM 96.6% | [4]; at 100.0 µM 87% | [5]; [17] 97% | [5]; at 50.0 µM 98% | [6]; at 100.0 µM 71% | [7]; [17] 97% | [7]; at 50.0 µM 96.6% | [9]; [17] 97% | [9]; at 50.0 µM 95.8% | [10]; [17] 95% | [10]; at 50.0 µM 97.7% | [12]; at 33.0 µM 73% | [13]; at 33.0 µM 95% | [14]; [17] 96% | [14]; at 50.0 µM 91.5% | [15]; at 33.0 µM 88% | [15]; at 100.0 µM 80%

CCCc1[nH]nc(C(N)=O)c1N=NN(C)C
inactive: [1]; at 1.2 µM 2% | [1]; at 3.7 µM 12% | [1]; at 11.0 µM 37% | [2]; at 1.2 µM -6% | [2]; at 3.7 µM -4% | [2]; at 11.0 µM -7% | [2]; at 33.0 µM -4% | [2]; at 100.0 µM 5% | [3]; at 1.2 µM 2% | [3]; at 3.7 µM 16% | [3]; at 11.0 µM 43% | [4]; at 1.2 µM 3% | [4]; at 3.7 µM 4% | [4]; [16] -108% | [4]; at 11.0 µM 31% | [5]; at 1.2 µM 1% | [5]; at 3.7 µM -1% | [5]; [16] -44% | [5]; at 11.0 µM -14% | [5]; at 33.0 µM 11% | [5]; [17] -15% | [5]; at 50.0 µM 14.1% | [5]; at 100.0 µM 63% | [6]; at 1.2 µM 0% | [6]; at 3.7 µM -1% | [6]; at 11.0 µM 5% | [6]; at 33.0 µM 11% | [6]; at 100.0 µM 30% | [7]; [16] -55% | [7]; [17] 18% | [7]; at 50.0 µM 44.1% | [8]; at 1.2 µM -3% | [8]; at 3.7 µM -3% | [8]; at 11.0 µM 2% | [8]; at 33.0 µM -3% | [8]; at 100.0 µM 5% | [9]; [16] -59% | [9]; [17] -48% | [9]; at 50.0 µM 13.4% | [10]; at 1.2 µM -13% | [10]; at 3.7 µM -9% | [10]; [16] -60% | [10]; at 11.0 µM -5% | [10]; at 33.0 µM -6% | [10]; [17] -73% | [10]; at 50.0 µM -0.25% | [10]; at 100.0 µM 4% | [11]; at 1.2 µM -1% | [11]; at 3.7 µM 0% | [11]; at 11.0 µM -1% | [11]; at 33.0 µM 3% | [11]; at 100.0 µM 10% | [12]; at 1.2 µM 7% | [12]; at 3.7 µM -5% | [12]; at 11.0 µM -2% | [12]; at 33.0 µM 0% | [12]; at 100.0 µM 11% | [13]; at 1.2 µM 0% | [13]; at 3.7 µM -3% | [13]; at 11.0 µM 24% | [13]; at 33.0 µM 56% | [14]; [16] -120% | [14]; [17] 13% | [15]; at 1.2 µM -2% | [15]; at 3.7 µM 6% | [15]; at 11.0 µM 32%
active: [1]; at 33.0 µM 90% | [1]; at 100.0 µM 96% | [3]; at 33.0 µM 82% | [3]; at 100.0 µM 95% | [4]; at 33.0 µM 83% | [4]; [17] 81% | [4]; at 50.0 µM 94.8% | [4]; at 100.0 µM 94% | [13]; at 100.0 µM 85% | [14]; at 50.0 µM 73.5% | [15]; at 33.0 µM 83% | [15]; at 100.0 µM 94%
